D1 antag = human D1 dopamine receptor antagonism | P21728 | HEK293 TREx D1 cells, calcium flux, dopamine EC80; hits give low values | activity change, negative = inhibition, % at 10 µM | 360,000 compounds, 3.2% hits | AID 504652; in the data active = activity change below about -30%
Target sequence (P21728 whole entry, looked up): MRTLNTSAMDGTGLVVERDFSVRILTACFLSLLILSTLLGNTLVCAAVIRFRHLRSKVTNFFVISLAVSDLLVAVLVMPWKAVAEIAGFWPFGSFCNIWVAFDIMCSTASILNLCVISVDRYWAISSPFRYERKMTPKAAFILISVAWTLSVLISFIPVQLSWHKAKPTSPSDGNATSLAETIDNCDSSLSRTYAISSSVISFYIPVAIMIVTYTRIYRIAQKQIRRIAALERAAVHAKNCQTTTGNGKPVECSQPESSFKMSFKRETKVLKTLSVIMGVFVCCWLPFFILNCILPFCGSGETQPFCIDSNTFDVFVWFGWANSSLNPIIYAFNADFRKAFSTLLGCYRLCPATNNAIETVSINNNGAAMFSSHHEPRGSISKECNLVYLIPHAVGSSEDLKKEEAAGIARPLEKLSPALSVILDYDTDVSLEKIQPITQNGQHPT
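Tetracycline-induced HEK293 Trex D1 cells, force-coupled to calcium, dye-loaded; compounds added and read 180 s, then EC80 dopamine added and calcium flux tracked kinetically another 180 s.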
TRHR agonist = activates the human TRH receptor | P34981 | TRHR cells, calcium flux fluo-8, FDSS agonist mode | activation, % at 2 µM | 360,000 compounds, 0.18% hits | AID 493084
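TRHR-expressing cells loaded with fluo-8 calcium dye; 23 nL library compound pin-transferred, kinetic FDSS fluorescence (Ex 480/Em 530) recorded about 180 s for agonist-induced calcium release, before a 10 nM TRH EC20 addition for potentiator mode.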
D1 PAM = enhances dopamine response at the human D1 receptor | 360,000 compounds, 0.036% hits | potentiation, % at 10 µM | P21728 | HEK293 TREx D1 cells, calcium flux, dopamine EC20 potentiation | AID 504651; in the data active = potentiation above about 30%
TRHR PAM = allosterically enhances the human TRH receptor; TRHR cells, fluo-8 calcium fluorescence, EC20 TRH enhancement; 360,000 compounds, 0.66% hits; enhancement, % at 2 µM; in the data active = enhancement above about 30%
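TRHR-expressing cells loaded with fluo-8 calcium dye were read kinetically (ex 480/em 530) during compound addition, then stimulated with an EC20 of TRH (10 nM final). Enhancement of the Gq-mediated intracellular calcium response was scored.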
D1 agonist = agonists of human D1 dopamine receptor | AID 504660 | HEK293 T-REx D1 cells, calcium flux, agonist mode | activation, % at 2 µM | 360,000 compounds, 1% hits | P21728
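Tetracycline-induced HEK293 TREx D1 cells, force-coupled to calcium signalling, were dye-loaded with a no-wash calcium kit. Compound was pin-added after a 10 s baseline. Fluorescence was read kinetically at 1 cycle/s for 180 s, with calcium rises flagged as agonism.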
Hits are given with their value; i = inactive; nt = no result given; ! = not active in a repeat. This is a sample that favours compounds with a hit; in the whole collection about 4.7% have one here. Rule as the data show it, unless noted: active = activation above about 30%; inactive = the rest.

SMILES | D1 antag | TRHR agonist | D1 PAM | TRHR PAM | D1 agonist
O=C(CSc1ccc(-c2ccc(F)cc2)nn1)N1CCCc2ccccc21 | i | i | i | i | i
CCCCCN(C(=O)COC(=O)c1ccc(C)cc1)c1c(N)n(CCCC)c(=O)[nH]c1=O | -34.6 | i | i | i | i
Cc1ccccc1CN(C)CC(=O)Nc1cccc(S(=O)(=O)N(C)c2ccccc2)c1 | -41.3 | i | i | i | i
CCC(=O)Nc1nnc(S(=O)(=O)N2CCc3ccccc32)s1 | i | i | i | i | i
S=C(Nc1ccc(N2CCOCC2)cc1)Nc1ccc2nc(-c3ccco3)c(-c3ccco3)nc2c1 | i | i | i | i | 57
Cc1cc(=O)n2nc(N3CCC(C(=O)Nc4ccc(C)c(Cl)c4)CC3)sc2n1 | i | i | i | i | i
CCOc1ccc(CC(=O)NCCc2sc3nc(-c4ccc(OC)cc4)nn3c2C)cc1 | nt | i | i | i | i
CCOc1ccccc1NC(=O)Cn1ncc2c([nH]c3ccccc32)c1=O | -30 | i | i | i | i
Cc1ccc(C)c(OCCC(=O)OCC(=O)NC2CC2)c1 | i | i | i | i | i
COc1ccccc1NC(=O)c1ccc(NC(=O)COC(=O)C2CCCO2)cc1 (configuration not stated) | i | i | i | i | i
Cc1ccc(N2CCN(C(=O)Nc3cn(CC(C)C)c(=O)c4ccccc34)CC2)c(C)c1 | i | i | i | i | i
Nc1ccc2nc3c(=O)n(C4CCCCC4)c(=O)[nH]c3nc2c1 | i | 128 | i | i | 276
CCOc1ccc2nc(NC(=O)C(CC)Sc3nc(C)cc(=O)[nH]3)sc2c1 (configuration not stated) | -42 | i | i | i | i
O=C(NCC(c1ccc(Cl)cc1)N1CCCCC1)c1ccccc1F (configuration not stated) | i | i | i | i | i
O=C1c2[nH]nc(-c3ccccc3O)c2C(c2ccc(F)cc2)N1CCO (configuration not stated) | i | i | i | i | i
COc1ccc(C(=O)C(C)[n+]2ccc(C)c3ccccc32)cc1[N+](=O)[O-] (configuration not stated) | i | i | i | i | 52
CCc1ccc(NC(=S)NC2CC3CCC(C2)N3Cc2ccco2)cc1 (configuration not stated) | -77 | i | i | i | i
COCCCN1CCN(C2Cc3ccccc3Sc3ccc(Cl)cc32)CC1 (configuration not stated) | -85.5 | i | i | i | i
CCOc1ccccc1Cn1c(=O)sc2ccccc21 | i | i | i | i | i
COc1ccc(N(CC(=O)Nc2ccc3c(c2)OCCO3)S(=O)(=O)c2c(C)nn(C)c2C)cc1 | -30 | i | i | i | i
COC(=O)c1ccc[n+](CC(=O)c2ccc(Br)cc2)c1 | -35.1 | i | i | i | i
Cc1cccc(N2CCN(C(=O)c3nn(C)c4c3CS(=O)(=O)c3ccccc3-4)CC2C)c1 (configuration not stated) | i | i | i | i | i
CCC(C(=O)N1CCN(c2ccccc2)CC1)n1nc(C)c2sc3ccccc3c2c1=O (configuration not stated) | i | i | i | i | i
CN(Cc1ccco1)C(=O)c1ccc2c(c1)N(Cc1ccccc1F)C(=O)c1ccccc1S2 | i | i | i | i | i
CCN(CC)c1ccc2cc(C(=O)Nc3cccnc3N3CCOCC3)c(=O)oc2c1 | i | i | i | i | i
SMILES | D1 antag | TRHR agonist | D1 PAM | TRHR PAM | D1 agonist
O=C(OCCN1C(=O)c2ccccc2C1=O)c1cc(S(=O)(=O)N2CCOCC2)ccc1Cl | i | i | i | i | i
O=C(NCCCN1CCN(c2ccccc2)CC1)c1nnc(Cc2c(F)cccc2Cl)o1 | i | i | i | i | i
COCC(C)NC(=O)CSc1nc2cc(S(=O)(=O)N3CCCCC3)ccc2o1 (configuration not stated) | -47 | i | i | i | i
CCOc1ccc(-n2nc3ccc(NC(=O)c4ccc(-c5cccc(Cl)c5)o4)cc3n2)cc1 | i | i | i | i | i
CCN1C(=O)N/C(=C/c2ccc(C)o2)C1=O | i | i | i | i | i
CCOc1cccc(C(=O)Nc2ccncc2)c1 | -32 | i | i | i | i
CCc1ccc(-n2nc(C)c3c(C(=O)Nc4cccc(C(F)(F)F)c4)cc(C)nc32)cc1 | -35 | i | i | i | i
CN(C)c1ccc(-c2nc(-c3ccccn3)no2)cc1[N+](=O)[O-] | -39 | i | i | i | i
CCOc1ccccc1NC(=O)CSc1nnc(CNC(=O)COc2ccc(Cl)cc2)o1 | -38 | i | i | i | i
Cc1ccc(NC(=O)Cn2c(=O)cnc3ccccc32)cc1S(=O)(=O)N1CCCCC1 | i | i | i | i | i
Cc1cccc(C(=O)NC(=O)Nc2ccc(-n3nc(C(F)(F)F)cc3C(F)(F)F)cc2)c1 | i | i | i | i | i
O=C(CSc1ccc(-c2ccc(Cl)cc2)nn1)N1CCCc2ccccc21 | -34 | i | i | i | i
Cc1cccc2sc(N(CCCN(C)C)C(=O)CCc3ccccc3)nc12 | i | i | i | i | i
CCOC(=O)c1c(NC(=O)c2nc(S(C)(=O)=O)ncc2Cl)sc(C(C)=O)c1C | -31 | i | i | i | i
CCN(C#N)c1nc(NC(C)C)nc(NC(C)(C)C)n1 | i | i | i | i | 51
Cc1cc(C)n(-c2nnc(N3CCN(c4ccc(F)cc4)CC3)nn2)n1 | -41.9 | i | i | i | i
CN(C)CCCN(C(=O)C1=COCCO1)c1nc2ccc(Br)cc2s1 | -40.9 | i | i | i | 68.0
Oc1sc(C=Nc2ccccc2)c2ccccc12 | i | 39.4 | i | i | 171.6
Cc1cccc(C(=O)Nc2oc(-c3ccccc3)cc2C#N)c1 | -49 | i | i | i | i
FC(F)(F)c1cnc2c(c1)[nH]c(=S)n2-c1ccc(Cl)cc1 | i | i | i | i | i
CCC1=C(c2ccc(C)cc2)S(=O)(=O)N=C1N1CCC(C(=O)NCc2ccc(C)cc2)CC1 | -39 | i | i | i | i
Cc1cccc(NC(=O)CSc2nc(C)c(Cc3ccccc3)c(=O)[nH]2)c1C | -31.4! | i | i | i | i
O=C(CCn1nnc2ccccc21)Nc1nnc(COc2ccccc2F)s1 | i | i | i | 32 | i
COc1ccc(C)cc1-n1nnc(-c2nc(-c3ccccc3Cl)no2)c1N | i | i | i | i | i
CCN1C(=O)/C(=c2\o/c(=C3\C=Cc4ccccc4N3CC)c(=O)n2CC)SC1=S | i | i | i | i | i
COc1ccc(CNCc2ccc3c(c2)n(C)c(=O)n3C)cc1 | i | i | i | i | i

Screens deposited in PubChem BioAssay by National Center for Advancing Translational Sciences (NCATS).
